In PubChem BioAssay (NCI):
About 79,000 compounds went through this panel and 15% of them were active in at least one assay; those are over-represented in the sample as a whole. Unmarked numbers belong to inactive results. Activity calls are given as the source filed them. Cut-off read from the data, not from the text of the source: active = growth inhibition above about 70%; inactive = the rest.

Key:
[1] = NCI Yeast Anticancer Drug Screen. Data for the rad50 strain (AID 155);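 note: 0% = growth of vehicle-only cultures of the same strain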; conditions: S. cerevisiae rad50 strain growth inhibition, stronger effect = higher value
In short: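 Cells are treated with compound, grown, and their growth is then scored against vehicle-only cultures of the same repair-deficient yeast strain.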

[2] = NCI Yeast Anticancer Drug Screen. Data for the mec2-1 strain (AID 157); conditions: S. cerevisiae mec2-1 strain, stronger effect = higher value
In short: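 Using mec2-1 yeast: add compound, measure growth, express inhibition versus vehicle-treated cultures.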

[3] = NCI Yeast Anticancer Drug Screen. Data for the sgs1 mgt1 strain (AID 161);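 note: 0% = growth of cultures given vehicle only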; conditions: S. cerevisiae sgs1 mgt1 strain, stronger effect = higher value
In short: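 Compounds are added to genetically altered yeast, and growth is compared with cultures given vehicle alone to give percent inhibition.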

[4] = NCI Yeast Anticancer Drug Screen. Data for the cln2 rad14 strain (AID 165);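 note: 0% = growth equal to vehicle treated cultures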; conditions: S. cerevisiae cln2 rad14 strain, stronger effect = higher value
In short: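 Yeast strain cln2 rad14, bearing defects in cell cycle control and DNA repair, serves as the test system; values reflect growth inhibition compared with vehicle.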

[5] = NCI Yeast Anticancer Drug Screen. Data for the bub3 strain (AID 167); conditions: S. cerevisiae bub3 mutant strain, stronger effect = higher value
In short: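 Part of a panel of yeast mutants defective in DNA damage repair or cell cycle regulation. Each strain is grown with compound, and inhibition is calculated relative to solvent-treated cultures.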

[6] = NCI Yeast Anticancer Drug Screen. Data for the mlh1 rad18 strain (AID 175); conditions: S. cerevisiae mlh1 rad18 strain growth inhibition, stronger effect = higher value
In short: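 Steps: expose repair-defective yeast to compound; measure growth; express inhibition against vehicle-treated controls.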

[7] = at 5.0 µM (retest, dose inferred, filed as 0.5)
[8] = at 50.0 µM (retest, dose inferred, filed as 5.0)

SMILES	growth inhibition [1, 7]	growth inhibition [1, 8]	growth inhibition ([1]; at 50.0 µM)	growth inhibition [2, 7]	growth inhibition [2, 8]	growth inhibition ([2]; at 50.0 µM)	growth inhibition [3, 7]	growth inhibition [3, 8]	growth inhibition ([3]; at 50.0 µM)	growth inhibition [4, 7]	growth inhibition [4, 8]	growth inhibition ([4]; at 50.0 µM)	growth inhibition [5, 7]	growth inhibition [5, 8]	growth inhibition ([5]; at 50.0 µM)	growth inhibition [6, 7]	growth inhibition [6, 8]	growth inhibition ([6]; at 50.0 µM)
COc1ccc(Cc2nc3ccc(Cl)cc3[nH]2)cc1	4%	42%	77% (active)	-4%	59%	76.4% (active)	4%	78% (active)	82% (active)	-6%	14%	66%	1%	44%	84.3% (active)	23%	74% (active)	86.9% (active)
C/C(=N/NC(=O)c1ccccc1S(N)(=O)=O)C(CN1CCCCC1)C(C1=C(O)C2C=CC=CC2OC1=O)c1ccccc1 (stereo not given)	41%	41%	89.7% (active)	25%	25%	91.4% (active)	19%	19%	91% (active)	8%	8%	88.8% (active)	31%	31%	88.8% (active)	22%	22%	88% (active)
Fc1ccc(CSC(=S)Nc2ccc(Br)cc2)cc1	9%	99% (active)	91.2% (active)	8%	99% (active)	90% (active)	11%	99% (active)	94.8% (active)	-9%	99% (active)	56.2%	-6%	99% (active)	71.1% (active)	21%	99% (active)	95.5% (active)
O=c1[nH]c2c([N+](=O)[O-])cc(Cl)cc2nc1/C=C(\O)c1ccc(Cl)cc1	-16%	91% (active)	96.8% (active)	20%	87% (active)	95.3% (active)	-3%	78% (active)	95.3% (active)	-27%	83% (active)	65%	17%	87% (active)	89.8% (active)	13%	95% (active)	97.2% (active)
Cc1cc(=O)c2cc(N=Cc3ccc([N+](=O)[O-])o3)ccc2o1	-1%	72% (active)	74.9% (active)	-10%	23%	17.9%	-6%	54%	42.6%	0%	10%	21.2%	-4%	6%	6.1%	10%	49%	40%
O=C(NCCCN1CC2CCCC2C1)C(C1CCCCC1)C1CCCCC1 (stereo not given)	-5%	94% (active)	99.6% (active)	-12%	76% (active)	99.5% (active)	-9%	92% (active)	99.5% (active)	0%	98% (active)	99.2% (active)	-22%	99% (active)	99.5% (active)	-3%	96% (active)	99.5% (active)
COC(=O)/C(=C\c1cn(C(C)=O)c2ccccc12)P(=O)(OC)OC	9%	21%	41.8%	5%	70% (active)	62.6%	2%	51%	70.8% (active)	31%	38%	63.9%	-24%	73% (active)	78.5% (active)	16%	69%	75.8% (active)
COc1cccc2c1C(=O)c1c(O)c3c(c(O)c1C2=O)C[C@@](O)(/C(C)=N\NC(N)=O)C[C@@H]3OC1CC(N)C(O)C(C)O1 (stereo not given in full)	30%	83% (active)	88.8% (active)	52%	34%	43.8%	6%	30%	36.9%	7%	30%	1.5%	6%	45%	35.6%	8%	7%	57%
CC(=O)Oc1cc(Cl)ccc1Cc1ccc(Cl)cc1OC(C)=O	0%	87% (active)	94.5% (active)	1%	78% (active)	91.4% (active)	0%	76% (active)	85.1% (active)	2%	89% (active)	90.7% (active)	2%	83% (active)	94.8% (active)	1%	90% (active)	94.7% (active)
O=[N+]([O-])C(=C(Nc1ccccc1)Nc1ccccc1)C(Cl)=C(Cl)Cl	97% (active)	100% (active)	89.2% (active)	98% (active)	100% (active)	93% (active)	92% (active)	99% (active)	89.2% (active)	91% (active)	100% (active)	90.7% (active)	94% (active)	100% (active)	91.5% (active)	99% (active)	100% (active)	85.7% (active)
